A selection: hits, their analogues and other compounds. The true share with any hit is near 3.1%.
PAX8 reporter: PAX8 transcriptional activity inhibition; RMG-I TPO-luciferase reporter, SteadyGlo, 24 h; inhibition, % at 12.6 µM; 1.2% of 360,000 active; AID 652154;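 active means mean replicate inhibition at least 60% with every replicate also reaching 60%; inconclusive means only one of the two criteria is met; inactive means mean below 60% and not all replicates reaching 60%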;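 further: luciferase light reporting Pax8 driven TPO promoter activity; plate controls were median of neutral control wells for no effect and mitoxantrone controls for full effect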
TROY NFkB inh: TROY signaling inhibition; Q293 LMP1-TROYcd NF-kB luciferase reporter, 4 h; inhibition, % at 10 µM; 0.98% of 360,000 active;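 active means compounds whose plate-normalised and pattern-corrected inhibition of the luciferase reporter signal at the single screening dose is 50% or more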
LMP1 NFkB inh: inhibitors of Epstein-Barr LMP1-induced NF-kappaB reporter. LMP1-induced NF-kappaB luciferase reporter cells, luminescence. inhibition, % at 12.5 µM. 0.69% of 350,000 active; in the data active means inhibition above about 41%; inconclusive means no clear call, values can overlap the other calls;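 further: 0% = neutral control wells and 100% = reference inhibitor control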
LGR2 antag: inhibitors of bursicon-induced Drosophila LGR2 receptor cAMP signaling. 0.35% of 380,000 active. HEK293 LGR2, CRE-luciferase, bursicon-stimulated, 4 h. inhibition, % at 9.99 µM;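 active means drop in luminescence signal, shown as inhibition above about 50% in the replicate tests, limit read from the data, passing the limit was not always enough; inconclusive means probably only some replicates passing the limit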;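 further: agonist challenge used bursicon conditioned medium at about half maximal strength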
EWS-Fli inh: EWS/Fli transcriptional activity inhibition. A673 NR0B1-luciferase reporter, viability-normalised. inhibition, % at 12.6 µM. 0.67% of 350,000 active;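 active means mean inhibition of at least 50% after viability correction, with every replicate also passing that limit; inconclusive means mean reaches 50% but only one of two replicates passes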;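 further: firefly luciferase signal divided by Alamar Blue viability fluorescence both relative to DMSO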
TWEAK-Fn14 inh: TWEAK-Fn14 signaling inhibition; TWEAK-stimulated Fn14 reporter cells, luciferase luminescence, 8 h; inhibition, % at 10 µM; 2% of 360,000 active; in the data active means inhibition above about 50%
* hit, by the source's call; u = inconclusive; x = not tested or not shown.

SMILES | PAX8 reporter | TROY NFkB inh | LMP1 NFkB inh | LGR2 antag | EWS-Fli inh | TWEAK-Fn14 inh
C[C@@H]1CCCCO[C@@H](CN(C)Cc2ccc(C(F)(F)F)cc2)[C@@H](C)CN([C@H](C)CO)C(=O)c2cc(NC(=O)Cc3ccccc3)ccc2O1 | 7 | x | x | 14 | -12 | x
Cc1ccccc1CSCC(=O)N1CCN(c2ccccc2)CC1 | 12 | -61 | -2 | x | -6 | -12
C[C@@H]1CN([C@H](C)CO)C(=O)c2c(c3ccccc3n2C)-c2ccccc2CO[C@H]1CN(C)S(=O)(=O)c1ccc(C(F)(F)F)cc1 | 83* | x | x | 29 | 16 | x
C[C@@H]1CN([C@H](C)CO)S(=O)(=O)c2ccc(C#Cc3cccc(F)c3)cc2O[C@@H]1CN(C)C(=O)NC1CCCCC1 | 83* | x | x | 4 | 12 | x
COc1ccc(OC)c(CN2C(=O)c3ccccc3C2c2nnnn2-c2ccc3c(c2)OCCO3)c1 (stereo not drawn) | 21 | 14 | x | -10 | 52* | -7
Cc1ccc(S(=O)(=O)Nc2ccc3c(c2)C(=O)N([C@@H](C)CO)C[C@H](C)[C@H](CN(C)S(=O)(=O)c2ccc(C)cc2)OCCCC[C@H](C)O3)cc1 | 58 | x | x | -6 | 15 | x
COc1ccc2c3c([nH]c2c1)[C@@H](CO)N(C(=O)c1cccnc1)CC31CCN(Cc2cccnc2)CC1 | x | x | x | -2 | -1 | x
Cc1noc(C)c1S(=O)(=O)N(C)C[C@H]1OCCCC[C@H](C)Oc2ccc(NC(=O)Cc3ccccc3)cc2C(=O)N([C@H](C)CO)C[C@@H]1C | -6 | x | x | -5 | 12 | x
O=C(NC1=C(NC2CCS(=O)(=O)C2)C(=O)c2ccccc2C1=O)c1ccccc1 (stereo not drawn) | 96* | 56* | -20 | 78* | 30 | 92*
Cc1c(C)c2ccc(OCC(=O)Nc3ccccn3)c(C)c2oc1=O | -15 | 82* | -6 | 100* | x | 103*
COc1cc(OC)c(CN2CCc3c([nH]c4ccccc34)C2)cc1Br | 12 | 16 | 75* | 11 | 19 | 25
O=C(N/N=C/c1c[nH]c2ccccc12)c1cc(Br)ccc1O | 2 | -35 | 0 | -16 | 8 | -17
COc1ccc(-c2nn(-c3ccccc3)cc2/C=N/NC(N)=S)cc1OC | -1 | 12 | 10 | -21 | x | 69*
O=C1CCC(=O)N1c1ccc(-c2nc3ccccc3s2)cc1 | -81 | 83* | 1 | -10 | -7 | 90*
CN(C)c1ccc(NC(=S)c2ccccn2)cc1 | u | 81* | 73* | 99* | 86* | 99*
CC(C)c1nnc(NC(=O)CS(=O)(=O)Cc2ccccc2)s1 | 4 | -9 | -6 | 0 | 3 | 16
C[C@@H]1CN([C@@H](C)CO)S(=O)(=O)c2ccc(-c3ccncc3)cc2O[C@H]1CN(C)C | x | x | x | 5 | 4 | x
CC1=C(SCc2ccccc2)C(=O)c2ccccc2C1=O | 64* | 38 | -1 | 27 | 39 | 88*
CCOC(=O)c1c(NC(=O)C(NCCN(C)C)c2ccccc2)sc2c1CCCC2 (stereo not drawn) | 38 | -29 | -9 | 3 | 59* | -23
Clc1cccc(Cl)c1/C=C/c1nc2ccccc2[nH]1 | x | -40 | -45 | x | x | 3
COc1ccc(C#Cc2ccc([C@H]3[C@@H](CO)N4CCCCN(C(=O)Nc5cccc(F)c5)C[C@H]34)cc2)cc1 | 76* | x | x | -32 | 29 | x
NC(=O)NC(=O)COC(=O)/C=C/c1cccc(Br)c1 | 4 | 4 | 1 | x | -24 | -5
Cc1cccc(Nc2ncnc3ccc(Br)cc23)c1 | 9 | 26 | 5 | 34 | 3 | 62*
CCn1nc(C)cc1-c1nnc(Sc2ncc([N+](=O)[O-])s2)n1C | 78* | -6 | 16 | -2 | 69* | 17
COc1ccc(-c2nc(C)ncc2-c2ccccc2)c(O)c1 | -29 | -6 | 43* | -3 | 1 | -2
SMILES | PAX8 reporter | TROY NFkB inh | LMP1 NFkB inh | LGR2 antag | EWS-Fli inh | TWEAK-Fn14 inh
Cc1c(NC(=O)c2ccc(-c3ccccc3)cc2)cccc1C(=O)O | -2 | -50 | 8 | 56* | 31 | 35
COCCn1c(SCC(=O)NNC(=O)c2ccccc2)nc2ccccc2c1=O | -13 | 80* | 2 | x | 10 | 1
CC[C@@H](C)[C@@H]1CN([C@@H](CN2CCC[C@H]2CN2C(N)=NC[C@H]2C(C)C)C(C)C)C(=N)N1CCCC1CCCC1 | 84* | -1 | 2 | 8 | -6 | 0
CC(=O)c1sc(NC(=O)CS(=O)(=O)c2ccc(F)cc2)nc1C | x | -27 | -2 | -7 | -6 | -5
CC(C)CC#Cc1ccc2c(c1)O[C@H](CN(C)S(=O)(=O)c1cccc(F)c1)[C@H](C)CN([C@H](C)CO)S2(=O)=O | x | x | x | 20 | 9 | x
CC(C)N1CCC2(CC1)N=C(c1ccc3c(c1)OCO3)CC(c1cc(Cl)ccc1O)N2 (stereo not drawn) | x | 4 | 6 | x | x | 51*
O=C(C[C@H]1C[C@@H]2c3cc(NC(=O)C4CCC4)ccc3O[C@@H]2[C@@H](CO)O1)NCc1ccccc1 | 1 | x | x | 3 | 24 | x
O=c1c2c(nc3n1CCCCC3)sc1c(O)c(Br)ccc12 | x | 36 | 19 | u | 7 | 68*
CCCNC(=O)C[C@@H]1CC[C@@H]2[C@H](COC[C@H](O)CN2C(=O)c2cccnc2)O1 | -19 | x | x | 4 | -8 | x
CNC[C@H]1OCCCC[C@@H](C)Oc2ccc(NC(=O)Nc3c(C)noc3C)cc2C(=O)N([C@H](C)CO)C[C@H]1C | -8 | x | x | -6 | -8 | x
CCN(CC(=O)NCc1cccs1)C(=O)c1ccc(-c2ccc(F)cc2)o1 | 6 | 12 | -4 | 8 | 6 | 80*
Cc1ccc(S(=O)(=O)/N=C2\C=C(Nc3ccc(O)cc3)C(=O)c3ccccc32)cc1 | x | 43 | 88* | x | x | 101*
c1ccc(CNc2nc(NCc3ccccc3)c3ccccc3n2)cc1 | x | 78* | -37 | x | x | 10
Cc1cccc(C(=O)OCC(=O)c2ccc3c(c2)OCCO3)c1O | -171 | 54* | -18 | -11 | -79 | 13
CCOC(=O)c1oc2cccc(OCC(O)CNC(C)C)c2c1C (stereo not drawn) | x | -8 | -3 | x | x | -5
CSc1ncccc1C(=O)Nc1ccc2c(c1)OCCO2 | -38 | 2 | -7 | -6 | -6 | 50*
Fc1ccc(CSc2ncnc3scc(-c4ccccc4)c23)cc1 | 22 | -4 | 6 | x | -4 | -7
O=C(Nc1ccccc1F)N[C@@H]1CC[C@@H](CCNS(=O)(=O)c2ccc(Cl)cc2)O[C@@H]1CO | 13 | x | x | -9 | 4 | x
